# In the library only some 4.8% were active in any assay of this set; here they are far more common.
# PfHsp90 yeast 2 – growth inhibition of PfHsp90-expressing yeast, primary screen, antimalarial PfHsp90 inhibitor project, S. cerevisiae, BacTiter-Glo luminescence, single point, set 2; inhibition, % at 9.4 µM; AID 504621, 2011; 310,000 compounds, 0.32% hits; BacTiter-Glo ATP, 48 h; yeast lacking PDR1 and PDR3 efflux regulators;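 active means every replicate shows inhibition above about 80%, whatever the replicate mean, limit read from the data; inconclusive means mean inhibition reaches the set limit but some replicate falls short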;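 further: 0% = DMSO neutral controls and 100% = 20 µM radicicol positive controls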
# NALP1 inh – NALP1 inflammasome inhibitors in reconstituted yeast, colorimetric, S. cerevisiae, triplicate retest; S. cerevisiae NALP1/ASC/caspase-1 growth, X-gal OD620, 72 h; inhibition, % at 10 µM; 280,000 compounds, 0.61% hits; AID 2071, 2009; in the data active means inhibition mostly above about 24%, no sharp cut-off; inactive means mostly below about 32%
# SKKanGAS inh – S. pyogenes SKKanGAS growth inhibitors in kanamycin, primary screen, streptokinase expression inhibitor project, SKKanGAS strain, BacTiter-Glo luminescence; 6 h; inhibition, % at 7.5 µM; 300,000 compounds, 1.3% hits;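 active means mean replicate score, as percent of positive control median, at least 50; inconclusive means mean below 50 but one replicate at or above 50; inactive means mean and every replicate below 50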;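 further: strain carries kanamycin resistance gene driven by streptokinase promoter and grows in 40 µg/ml kanamycin; loss of luminescence reflects streptokinase promoter inhibition or plain growth inhibition; 0% = median of DMSO wells and 100% = positive control at its reference dose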
# tim23-1 inh – growth inhibitors of tim23-1 mutant yeast, primary screen, luminescence, uHTS; S. cerevisiae tim23-1 growth, BacTiter-Glo luminescence, 24 h; inhibition, % at 20 µM; 330,000 compounds, 1.3% hits;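 active means growth inhibition of the mutant yeast at or above 50%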;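 further: temperature-sensitive mutant grown at 25 °C; plate controls were DMSO-treated mutant yeast for no effect and medium wells lacking yeast for full effect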
# tim10-1 inh – growth inhibitors of tim10-1 mutant yeast, primary screen, luminescence, uHTS | S. cerevisiae tim10-1 ts strain growth, BacTiter-Glo, 24 h | AID 463190, 2010 | 330,000 compounds, 2.2% hits | inhibition, % at 20 µM;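 active means inhibition of at least 40%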;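 further: mutant grown at 25 °C; 0% = DMSO wells with yeast and 100% = wells holding no yeast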
# TIM10 inh – growth inhibitors of isogenic TIM10 control yeast, primary screen, counter-screen for tim10-1 yeast inhibitor project, luminescence, uHTS; S. cerevisiae TIM10 strain growth, BacTiter-Glo luminescence, 24 h; inhibition, % at 10 µM; 330,000 compounds, 1.4% hits; AID 463195, 2010;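 active means inhibition of 40% or more at the single tested concentration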;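 further: wild-type TIM10 isogenic control strain grown at permissive 25 °C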
# An asterisk follows results filed as active; u = inconclusive; x = no result given.
SMILES,PfHsp90 yeast 2,NALP1 inh,SKKanGAS inh,tim23-1 inh,tim10-1 inh,TIM10 inh
Cc1ccc(S(=O)(=O)N2CCC(C(=O)NNC(=O)c3ccccc3O)CC2)cc1C,-18,x,0,9,3,6
CCOc1ccc(C(=O)NCC2CCCN2S(=O)(=O)c2cccs2)cc1 (stereo not drawn),13,x,53*,27,12,10
COCn1c(COc2ccc3ccccc3c2)nc2ccccc21,5,4,3,24,27,12
C=CCc1cccc(/C=N/NC(=O)CCC(=O)Nc2ccc(F)cc2)c1O,-24,26,13,-19,18,9
CCN1/C(=C/C=C/C=C/C=C/c2sc3ccccc3[n+]2CC)Sc2ccccc21,2,39*,23,9,19,21
CCn1c(SCC(=O)OCc2ccccc2)nnc1-c1ccco1,4,12,2,16,4,2
CCOC(=O)C1CCN(C(=O)c2ccc3c(=O)n4nc(Nc5cc(C)ccc5C)sc4nc3c2)CC1,-15,-24,50*,20,25,12
CCn1ncc(CNC(=O)CCSc2nc(-c3ccco3)cc(C(F)(F)F)n2)c1C,9,8,-1,12,17,-12
COc1ccc(CCN2CN(S(=O)(=O)c3ccc(C)cc3)c3nc4ccccc4nc32)cc1OC,21,4,1,23,26,2
CSCCC(NC(=O)COc1ccccc1)C(=O)OC(C)C(=O)Nc1ccccc1C (stereo not drawn),3,x,14,0,-1,3
CCCSc1nsc(NC(=O)C(c2ccccc2)c2ccccc2)n1,10,-12,100*,-15,-8,4
CC(=O)Nc1cccc(NC(=O)COc2ccccc2C)c1,13,20,-2,-1,20,0
Cc1cccc(N2C(=O)CC(Cn3nc(C)cc3C)C2=O)c1 (stereo not drawn),5,x,10,4,9,-1
Cc1nc(N/N=C\c2ccc3c(c2)OCO3)sc1C,23,14,53*,25,0,6
Cc1ccc(S(=O)(=O)CC(O)COc2ccccc2C#N)cc1 (stereo not drawn),11,11,-6,3,3,-10
O=c1c(O)c(-c2ccccc2)oc2ccccc12,-13,x,x,x,x,x
CC(C)NC(=O)CCCc1cn(C)c2ccccc12,1,2,5,1,-10,-6
CC(=O)c1ccc(S(=O)(=O)NCC(=O)Nc2nc3ccccc3[nH]2)cc1,24,x,x,15,3,0
CCCN1CCc2c(sc(NC(=O)c3ccc(S(=O)(=O)N4CCN(C(=O)OCC)CC4)cc3)c2C(N)=O)C1,-4,11,57*,6,3,2
COC(=O)c1oc(-c2ccccc2)nc1C,-14,14,0,1,-6,10
Cc1nnn(C23CC4CC(CC(CC(=O)Nc5cccc(F)c5)(C4)C2)C3)n1,11,29*,14,21,7,-13
CCCCNCCOCCOc1ccc(Cl)cc1Br,1,52*,8,-3,-32,-40
C/C=C(/C)C(=O)O[C@@H]1[C@H](OC(C)=O)c2c(ccc3ccc(=O)oc23)OC1(C)C,3,26,8,41,28,16
CCOC(=O)c1c(CN(C)C)n(-c2ccc(C)cc2)c2cc(Br)c(O)cc12,-12,15,100*,15,22,31
CCC12CN(S(=O)(=O)c3ccc(C)cc3)CC(CC)(CN(S(=O)(=O)c3ccc(C)cc3)C1)C2=O,x,42*,11,-5,18,7
SMILES,PfHsp90 yeast 2,NALP1 inh,SKKanGAS inh,tim23-1 inh,tim10-1 inh,TIM10 inh
CCOC(=O)c1c(C)[nH]c(C(=O)N/N=C/c2cc([N+](=O)[O-])ccc2O)c1C,7,0,80*,22,21,26
Cc1cc(C)cc(NC(=S)NCCSc2ccc(Cl)cc2)c1,-49,29,50*,24,30,27
CC(C)n1cnc2c(NCc3ccccc3)nc(NCc3ccccc3)nc21,-41,x,90*,35,22,27
COc1ccc(/C=C2\N=C(C)OC2=O)cc1[N+](=O)[O-],2,39*,4,18,22,17
CNC(=O)CSCc1cnn(-c2ccccc2)c1-n1cccc1,-2,41*,4,12,9,4
CC(C)[C@@H](N)C(=O)NC[C@H]1O[C@@H](n2cnc3c(N)ncnc32)[C@H](O)[C@@H]1O,5,x,x,12,1,-10
O=C(/C(=C/O)N=Nc1cccc(C(F)(F)F)c1)c1ccccc1,108*,0,-3,29,24,28
COc1ccccc1NC(=O)NCCCCc1ccccc1,-4,16,50*,21,33,11
O=c1cc(O)c2c(=O)n(-c3ccccc3)c3ccccc3c2o1,-13,20,102*,15,-30,-28
Cn1c(SCC(=O)N/N=C/c2cc([N+](=O)[O-])ccc2O)nnc1-c1ccccc1,24,x,93*,-21,4,10
CCN(c1ccccc1)S(=O)(=O)c1ccc(OC)c(NC(=O)c2cccs2)c1,x,3,-4,9,-4,7
Cn1c(-c2sc3cc(C(F)(F)F)cnc3c2-c2cccs2)n[nH]c1=S,-113,-1,14,7,14,-17
O=C1C=CC(=O)N1c1ccc(Nc2ccccc2)cc1,126*,x,x,x,x,x
O=C1c2ccccc2C(=O)c2c1cccc2-n1nnc2ccccc21,-18,x,3,1,-19,-3
CC1=NN(c2nc(N)nc(/C(C#N)=C/c3ccc([N+](=O)[O-])o3)n2)C(C)(C)C1,8,x,x,x,x,x
C/C(=N/Nc1cc(-c2ccccc2)nc(-c2ccccc2)n1)c1ccc(O)cc1,4,-37,99*,40,0,25
Nc1ccc(C#Cc2ccc3oc4ccccc4c(=O)c3c2)cc1,15,x,97*,-4,0,2
Cc1ccc(C(=O)COC(=O)CNC(=O)CN2C(=O)c3ccccc3C2=O)cc1,1,19,-3,5,10,10
CC(=O)c1c(-c2ccc(C)cc2)nc2c3ccccc3ccn12,-13,0,18,21,-5,4
COc1ccc(N2CCN(CCCNC(=O)C(=O)c3c[nH]c4ccccc34)CC2)cc1,-15,10,-9,17,9,13
Cn1cc(/C=C2\SC(=O)N(c3ccccc3)C2=O)c2ccccc21,7,19,-8,14,34,-2
CCCn1c(=NC(=O)CCS(=O)(=O)c2ccccc2)sc2cc(S(N)(=O)=O)ccc21,0,x,1,-2,14,5
Cc1cnc(NC(=O)NCC2CCCC(CNC(=O)Nc3ncc(C)s3)C2)s1 (stereo not drawn),-8,14,17,3,1,-12
O=C1c2cc(O)cc(O)c2C(=O)c2c1cc(O)c([C@@H](CO)CCO)c2O,27,x,17,3,10,3

# Assay outcomes: PubChem, several laboratories
